Source: PubChem BioAssay
For some of these results: Measured potencies and affinities stand elsewhere. The source made the active and inactive calls. Unless noted, the rule behind the calls is not given here.

Assays:
[1] = antimalarial activity against Dd2 strain (AID 2302;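 active = growth inhibition above 50% at the single 2 µM test dose, taken to imply half-maximal potency below 2 µM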;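 note: 0% = DMSO untreated growth and 100% = chloroquine plus artemisinin killed control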); conditions: P. falciparum Dd2 in RBCs, LDH growth readout, 72 h; at 2 µM; stronger effect = higher value
[2] = target: L-lactate dehydrogenase (Plasmodium falciparum (isolate CDC / Honduras)) (UniProt Q27743); test: PfLDH activity inhibition – cell lysate, 3D7 strain, counter-screen for P. falciparum growth inhibition project (AID 2304);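 note: 0% = vehicle and 100% = reference inhibitor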; conditions: P. falciparum 3D7 crude extract, LDH APAD/NBT absorbance; at 2 µM; stronger effect = higher value
Chain of L-lactate dehydrogenase (Plasmodium falciparum (isolate CDC / Honduras)) (Q27743 whole entry, looked up): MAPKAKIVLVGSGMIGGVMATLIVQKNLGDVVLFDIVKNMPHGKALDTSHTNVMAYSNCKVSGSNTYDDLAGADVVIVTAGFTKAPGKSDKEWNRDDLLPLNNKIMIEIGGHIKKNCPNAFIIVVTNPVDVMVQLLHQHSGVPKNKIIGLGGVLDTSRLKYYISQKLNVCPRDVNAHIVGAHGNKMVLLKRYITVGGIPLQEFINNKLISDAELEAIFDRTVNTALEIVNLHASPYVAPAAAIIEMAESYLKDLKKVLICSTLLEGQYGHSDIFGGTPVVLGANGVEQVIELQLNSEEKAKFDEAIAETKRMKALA

[3] = inhibition of 3D7 malaria parasite growth – strain 3D7 (AID 2306);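 note: 0% = DMSO wells and 100% = chloroquine plus artemisinin control wells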; conditions: P. falciparum 3D7 erythrocytic growth, LDH absorbance, 72 h; at 2 µM; stronger effect = higher value
[4] = target: Calcium-dependent protein kinase 1 (Plasmodium falciparum (isolate 3D7)) (UniProt P62344); test: PfCDPK1 kinase inhibitors, biochemical, TCAMS library (AID 1159585; cut-off not given, nearly all actives have IC50 up to about 0.98 µM;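 note: inhibitors leave more ATP so luminescence rises with inhibition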); conditions: recombinant PfCDPK1, Kinase-Glo ATP depletion luminescence
Chain of Calcium-dependent protein kinase 1 (Plasmodium falciparum (isolate 3D7)) (P62344 whole entry, looked up): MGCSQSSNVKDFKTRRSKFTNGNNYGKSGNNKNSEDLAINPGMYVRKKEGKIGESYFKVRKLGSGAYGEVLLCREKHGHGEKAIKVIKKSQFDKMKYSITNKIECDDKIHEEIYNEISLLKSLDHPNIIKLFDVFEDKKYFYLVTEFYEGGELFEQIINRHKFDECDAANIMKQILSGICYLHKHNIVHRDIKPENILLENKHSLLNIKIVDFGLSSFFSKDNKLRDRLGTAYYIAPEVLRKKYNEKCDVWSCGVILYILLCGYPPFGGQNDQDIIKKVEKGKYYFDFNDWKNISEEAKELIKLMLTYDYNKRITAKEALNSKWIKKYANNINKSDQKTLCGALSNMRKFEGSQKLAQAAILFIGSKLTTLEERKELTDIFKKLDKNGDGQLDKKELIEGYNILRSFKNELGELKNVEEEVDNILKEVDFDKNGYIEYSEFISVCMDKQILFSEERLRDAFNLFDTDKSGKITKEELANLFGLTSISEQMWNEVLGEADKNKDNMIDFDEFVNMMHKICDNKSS

[5] = target: Plasmodium falciparum protein kinase 6 (PK6, PF3D7_1337100) (UniProt Q8IDW1); test: PfPK6 kinase inhibitors, biochemical, TCAMS library (AID 1159586); conditions: recombinant PfPK6, Kinase-Glo ATP depletion luminescence
Chain of Plasmodium falciparum protein kinase 6 (PK6, PF3D7_1337100) (Q8IDW1 1-305): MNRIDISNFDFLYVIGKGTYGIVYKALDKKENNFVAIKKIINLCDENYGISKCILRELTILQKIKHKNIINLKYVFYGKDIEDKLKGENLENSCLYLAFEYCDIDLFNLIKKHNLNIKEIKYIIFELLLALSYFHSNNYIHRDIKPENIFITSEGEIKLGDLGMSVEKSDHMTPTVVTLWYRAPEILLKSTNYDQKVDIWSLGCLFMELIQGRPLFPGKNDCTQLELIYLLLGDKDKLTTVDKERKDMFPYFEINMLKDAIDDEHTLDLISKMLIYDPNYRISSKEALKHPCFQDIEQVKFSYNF

[6] = target: Protein kinase 7 (PK7), Plasmodium falciparum 3D7 (PF3D7_0213400) (UniProt Q7YTF7); test: inhibition of Plasmodium PK7 catalytic activity – biochemical, TCAMS antimalarial set, Kinase-Glo luminescence (AID 1159587); conditions: recombinant PfPK7, Kinase-Glo ATP depletion luminescence
Chain of Protein kinase 7 (PK7), Plasmodium falciparum 3D7 (PF3D7_0213400) (Q7YTF7 1-343): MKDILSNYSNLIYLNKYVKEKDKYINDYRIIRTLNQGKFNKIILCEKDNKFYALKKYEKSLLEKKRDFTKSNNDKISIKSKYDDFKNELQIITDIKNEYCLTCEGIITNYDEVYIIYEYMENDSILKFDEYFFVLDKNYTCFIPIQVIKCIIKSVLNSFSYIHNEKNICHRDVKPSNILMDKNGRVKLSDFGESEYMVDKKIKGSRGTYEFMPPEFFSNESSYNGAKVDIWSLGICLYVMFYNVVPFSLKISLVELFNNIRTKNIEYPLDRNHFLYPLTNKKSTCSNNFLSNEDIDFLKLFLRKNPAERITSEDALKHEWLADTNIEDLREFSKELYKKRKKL

[7] = target: Calcium-dependent protein kinase 4 (Plasmodium falciparum (isolate 3D7)) (UniProt Q8IBS5); test: PfCDPK4 kinase inhibitors, biochemical, TCAMS library (AID 1159588; cut-off not given, nearly all actives have IC50 up to about 0.91 µM); conditions: recombinant PfCDPK4, Kinase-Glo ATP depletion luminescence
Chain of Calcium-dependent protein kinase 4 (Plasmodium falciparum (isolate 3D7)) (Q8IBS5 whole entry, looked up): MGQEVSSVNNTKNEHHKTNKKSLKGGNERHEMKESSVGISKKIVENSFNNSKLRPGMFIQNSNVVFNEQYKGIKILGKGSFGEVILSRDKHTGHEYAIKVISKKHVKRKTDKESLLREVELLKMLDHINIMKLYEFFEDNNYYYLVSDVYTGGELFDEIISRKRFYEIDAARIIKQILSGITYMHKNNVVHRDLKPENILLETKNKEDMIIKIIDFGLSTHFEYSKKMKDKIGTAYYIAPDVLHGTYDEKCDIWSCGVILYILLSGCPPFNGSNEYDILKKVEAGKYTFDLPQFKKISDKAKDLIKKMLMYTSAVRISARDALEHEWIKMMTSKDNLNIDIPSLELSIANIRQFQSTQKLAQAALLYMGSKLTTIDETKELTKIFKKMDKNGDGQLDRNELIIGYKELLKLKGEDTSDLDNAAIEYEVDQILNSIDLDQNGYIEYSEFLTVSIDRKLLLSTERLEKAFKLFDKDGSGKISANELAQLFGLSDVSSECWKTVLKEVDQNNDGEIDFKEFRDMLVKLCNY

COc1ccc(C2c3ccccc3-c3nc(N)nc(N)c3C2C)cc1 (stereo not drawn)
active: growth inhibition [3] 97%
inactive: growth inhibition [1] 0% | inhibition [2] 3% | outcome [4] | outcome [5] | outcome [6] | outcome [7]

COc1ccc2c(c1CCNCCCCNCCc1c(OC)ccc3c1CCCC3)CCCC2
active: growth inhibition [3] 101%
inactive: growth inhibition [1] 25% | inhibition [2] 7% | outcome [4] | outcome [5] | outcome [6] | outcome [7]

CC(=NNC(=S)NCCc1ccccn1)c1ccccn1
inactive: inhibition [2] -3% | outcome [4] | outcome [5] | outcome [6] | outcome [7]
active: growth inhibition [1] 95% | growth inhibition [3] 100%

Cc1cc(=O)c(-c2ccc(S(=O)(=O)c3ccc(Cl)cc3)cc2)c(C)[nH]1
inactive: inhibition [2] 4% | outcome [4] | outcome [5] | outcome [6] | outcome [7]
active: growth inhibition [1] 80% | growth inhibition [3] 92%

CCc1ccc(Cc2cnc3nc(N)nc(N)c3c2C)cc1CC
active: growth inhibition [3] 97%
inactive: growth inhibition [1] -1% | inhibition [2] 6% | outcome [4] | outcome [5] | outcome [6] | outcome [7]

Cc1[nH]c(C)c(-c2cccc(Oc3ccc(Cl)cc3)c2)c(=O)c1Br
active: growth inhibition [1] 97% | growth inhibition [3] 96%
inactive: inhibition [2] 4% | outcome [4] | outcome [5] | outcome [6] | outcome [7]

CC(CN=C(N)c1cccc(C(N)=NCC(C)Oc2cccc(C3CCCCC3)c2)n1)Oc1cccc(C2CCCCC2)c1 (stereo not drawn)
active: growth inhibition [3] 90%
inactive: growth inhibition [1] 31% | inhibition [2] 2% | outcome [4] | outcome [5] | outcome [6] | outcome [7]

CCCc1cc(Cc2cnc(N)nc2N)c2cccnc2c1OC
inactive: growth inhibition [1] 3% | inhibition [2] 2% | outcome [4] | outcome [5] | outcome [6] | outcome [7]
active: growth inhibition [3] 98%

CCCc1cc(OC)c(CC2c3cc(O)c(Cl)cc3C(c3ccccc3)CN2C)cc1OC (stereo not drawn)
inactive: inhibition [2] 4% | outcome [4] | outcome [5] | outcome [6] | outcome [7]
active: growth inhibition [1] 100% | growth inhibition [3] 100%

Nc1nc(N)c2c(Sc3ccccc3)cccc2n1
active: growth inhibition [3] 97%
inactive: growth inhibition [1] 0% | inhibition [2] -5% | outcome [4] | outcome [5] | outcome [6] | outcome [7]

Nc1nc(N)c2c3c(ccc2n1)NCCC3
active: growth inhibition [3] 97%
inactive: growth inhibition [1] -10% | inhibition [2] -3% | outcome [4] | outcome [5] | outcome [6] | outcome [7]

Nc1nc(N)c2c(Oc3cccc(Cl)c3)cccc2n1
inactive: growth inhibition [1] 7% | inhibition [2] -7% | outcome [4] | outcome [5] | outcome [6] | outcome [7]
active: growth inhibition [3] 97%

Nc1nnc(-c2ccc(Cl)c(Br)c2)c(N)n1
active: growth inhibition [3] 86%
inactive: growth inhibition [1] -3% | inhibition [2] -3% | outcome [4] | outcome [5] | outcome [6] | outcome [7]

COCCOCCOCCn1ccc2c3c(N)nc(N)nc3ccc21
active: growth inhibition [3] 97%
inactive: growth inhibition [1] 0% | inhibition [2] -10% | outcome [4] | outcome [5] | outcome [6] | outcome [7]

CCN(CC)CCNc1cc(C)nc(/N=C(\N)Nc2ccc(Cl)cc2)n1
inactive: growth inhibition [1] 0% | inhibition [2] 3% | outcome [4] | outcome [5] | outcome [6] | outcome [7]
active: growth inhibition [3] 101%

Nc1ccncc1C(=O)NCCCCN1CCN(c2nsc3ccccc23)CC1
active: growth inhibition [3] 101%
inactive: growth inhibition [1] 9% | inhibition [2] 6% | outcome [4] | outcome [5] | outcome [6] | outcome [7]

CCC(C(C)C)n1ccc2c3c(N)nc(N)nc3ccc21 (stereo not drawn)
active: growth inhibition [1] 95% | growth inhibition [3] 95%
inactive: inhibition [2] 3% | outcome [4] | outcome [5] | outcome [6] | outcome [7]

CC(C)(C)c1ccc(-c2nnc(N)nc2N)cc1
active: growth inhibition [3] 92%
inactive: growth inhibition [1] -4% | inhibition [2] -4% | outcome [4] | outcome [5] | outcome [6] | outcome [7]

CC(C)CNc1nc(N)nc2ccc3c(ccn3CC(C)C)c12
inactive: inhibition [2] -7% | outcome [4] | outcome [5] | outcome [6] | outcome [7]
active: growth inhibition [1] 51% | growth inhibition [3] 99%

COc1cccc(Cn2ccc3c4c(N)nc(N)nc4ccc32)c1
active: growth inhibition [1] 96% | growth inhibition [3] 99%
inactive: inhibition [2] -2% | outcome [4] | outcome [5] | outcome [6] | outcome [7]

CCN(C)C(=O)n1ncc2c3c(N)nc(N)nc3ccc21
inactive: growth inhibition [1] 0% | inhibition [2] 6% | outcome [4] | outcome [5] | outcome [6] | outcome [7]
active: growth inhibition [3] 95%

CCOC(=O)N1CCN(CCCCCNc2cc(C)nc(/N=C(\N)Nc3ccc(Cl)cc3)n2)CC1
active: growth inhibition [3] 101%
inactive: growth inhibition [1] 0% | inhibition [2] -1% | outcome [4] | outcome [5] | outcome [6] | outcome [7]

CCCCNCc1ccc(OCc2cccc(COc3ccc(CNCCCC)cc3I)c2)c(I)c1
inactive: growth inhibition [1] 13% | inhibition [2] 6% | outcome [4] | outcome [5] | outcome [6] | outcome [7]
active: growth inhibition [3] 87%

CC1CN=C(c2ccc(NC(=O)Nc3ccc(C4=NCC(C)N4)cc3)cc2)N1 (stereo not drawn)
active: growth inhibition [1] 67% | growth inhibition [3] 85%
inactive: inhibition [2] 0% | outcome [4] | outcome [5] | outcome [6] | outcome [7]

Cc1ccccc1OCCCc1c(C)nc(N)nc1N
inactive: growth inhibition [1] 1% | inhibition [2] -3% | outcome [4] | outcome [5] | outcome [6] | outcome [7]
active: growth inhibition [3] 97%

Cn1c(=N)cc(-c2cccc(I)c2)c2c(=O)[nH]c(N)nc21
inactive: inhibition [2] 6% | outcome [4] | outcome [5] | outcome [6] | outcome [7]
active: growth inhibition [1] 75% | growth inhibition [3] 89%

COc1cc(CCNC(=O)Cc2ccc3ccccc3c2)ccc1OCc1ccccc1
active: growth inhibition [1] 61% | growth inhibition [3] 93%
inactive: inhibition [2] 2% | outcome [4] | outcome [5] | outcome [6] | outcome [7]

CCNCCCC(C)Nc1ccnc2cc(Cl)ccc12 (stereo not drawn)
active: growth inhibition [3] 100%
inactive: growth inhibition [1] -3% | inhibition [2] 0% | outcome [4] | outcome [5] | outcome [6] | outcome [7]

CCn1c(O)c(N=NC(=S)N2CCCC2)c2ccccc21
active: growth inhibition [3] 91%
inactive: growth inhibition [1] 9% | inhibition [2] 4% | outcome [4] | outcome [5] | outcome [6] | outcome [7]

CCCCCCCN(Cc1ccc(OC(C)(C)C(=O)OCC)cc1)C(=O)Nc1ccc(Cl)cc1OCC
inactive: inhibition [2] 1% | outcome [4] | outcome [5] | outcome [6] | outcome [7]
active: growth inhibition [1] 89% | growth inhibition [3] 95%

COc1ccc(OC)c(Cc2c(C)nc3nc(N)nc(N)c3c2C)c1
inactive: growth inhibition [1] 0% | inhibition [2] -2% | outcome [4] | outcome [5] | outcome [6] | outcome [7]
active: growth inhibition [3] 90%

CC(=O)Oc1c(Cl)c(C)nc(C)c1-c1ccc(Oc2ccc(Cl)cc2)cc1
active: growth inhibition [1] 96% | growth inhibition [3] 98%
inactive: inhibition [2] 0% | outcome [4] | outcome [5] | outcome [6] | outcome [7]

COc1cc(Cc2cnc(N)nc2N)cc(OCCCS(=O)(=O)O)c1OC
inactive: growth inhibition [1] -6% | inhibition [2] 1% | outcome [4] | outcome [5] | outcome [6] | outcome [7]
active: growth inhibition [3] 88%

CCc1ccc(Cc2cnc3nc(N)nc(N)c3c2C)cc1
active: growth inhibition [3] 97%
inactive: growth inhibition [1] -1% | inhibition [2] 0% | outcome [4] | outcome [5] | outcome [6] | outcome [7]

COc1cc(Cc2cnc(N)nc2N)cc(OCCCCCCC(=O)O)c1OC
inactive: growth inhibition [1] 2% | inhibition [2] -4% | outcome [4] | outcome [5] | outcome [6] | outcome [7]
active: growth inhibition [3] 90%

CC(C)Cn1ccc2c3c(N)nc(N)nc3ccc21
active: growth inhibition [1] 96% | growth inhibition [3] 96%
inactive: inhibition [2] 1% | outcome [4] | outcome [5] | outcome [6] | outcome [7]

Nc1ncc(-c2ccc(F)c(Cl)c2)c(N)n1
inactive: growth inhibition [1] -2% | inhibition [2] 5% | outcome [4] | outcome [5] | outcome [6] | outcome [7]
active: growth inhibition [3] 83%

Nc1nc(N)c2c(ccc3nn(Cc4ccccc4)cc32)n1
active: growth inhibition [1] 88% | growth inhibition [3] 97%
inactive: inhibition [2] 0% | outcome [4] | outcome [5] | outcome [6] | outcome [7]

Nc1nc(N)c2c(n1)CCc1cc(Br)ccc1-2
active: growth inhibition [3] 87%
inactive: growth inhibition [1] 4% | inhibition [2] 6% | outcome [4] | outcome [5] | outcome [6] | outcome [7]

Cc1[nH]c(C)c(-c2ccc(Oc3ccc(C(F)(F)F)cc3)cc2)c(=O)c1Br
inactive: inhibition [2] -8% | outcome [4] | outcome [5] | outcome [6] | outcome [7]
active: growth inhibition [1] 97% | growth inhibition [3] 97%

Cc1[nH]c(C)c(-c2ccc(Cl)cc2)c(=O)c1I
inactive: inhibition [2] -5% | outcome [4] | outcome [5] | outcome [6] | outcome [7]
active: growth inhibition [1] 96% | growth inhibition [3] 93%

CCC(C)c1cnc2nc(N)nc(N)c2c1C (stereo not drawn)
active: growth inhibition [3] 97%
inactive: growth inhibition [1] 1% | inhibition [2] -3% | outcome [4] | outcome [5] | outcome [6] | outcome [7]

CCN(CC)CCCN(CCCN(CC)CC)c1cc(C)nc(Nc2ccc(Br)cc2)n1
inactive: growth inhibition [1] 40% | inhibition [2] 6% | outcome [4] | outcome [5] | outcome [6] | outcome [7]
active: growth inhibition [3] 101%

Cc1nc(C)c(-c2ccc(Oc3ccc(OC(F)(F)F)cc3)cc2)c(OC(=O)c2ccccc2)c1Cl
inactive: inhibition [2] 2% | outcome [4] | outcome [5] | outcome [6] | outcome [7]
active: growth inhibition [1] 97% | growth inhibition [3] 97%

CCCN(c1ccc(O)c(CN2CCCCC2)c1)c1ccc([N+](=O)[O-])cn1
active: growth inhibition [1] 96% | growth inhibition [3] 99%
inactive: inhibition [2] 4% | outcome [4] | outcome [5] | outcome [6] | outcome [7]

COc1cc(Cc2cnc(N)nc2N)cc(OCCCCCCN)c1OC
inactive: growth inhibition [1] -4% | inhibition [2] -6% | outcome [4] | outcome [5] | outcome [6] | outcome [7]
active: growth inhibition [3] 96%

COc1ccccc1-c1nc2c(ccc3nc(N)nc(N)c32)[nH]1
active: growth inhibition [1] 93% | growth inhibition [3] 101%
inactive: inhibition [2] 2% | outcome [4] | outcome [5] | outcome [6] | outcome [7]

Nc1nc(N)c2c(ccc3c2cnn3Cc2cccnc2)n1
active: growth inhibition [1] 96% | growth inhibition [3] 95%
inactive: inhibition [2] 0% | outcome [4] | outcome [5] | outcome [6] | outcome [7]

CCCCc1cc(Cc2cnc(N)nc2N)cc(OC)c1OC
active: growth inhibition [3] 86%
inactive: growth inhibition [1] -1% | inhibition [2] 3% | outcome [4] | outcome [5] | outcome [6] | outcome [7]
